Experimental data published in ChEMBL document CHEMBL1961873, “Compounds: GSK PKIS; Assays: Nanosyn kinase panel” (2012).

Tests used:
[1] = molecular target: Calcium/calmodulin-dependent protein kinase type II subunit alpha (Homo sapiens) (UniProt Q9UQM7); conditions: at 1 µM;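 further: reported value is a mean percent inhibition of CAMK2A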
[2] = molecular target: Calcium/calmodulin-dependent protein kinase type II subunit delta (Homo sapiens) (UniProt Q13557); conditions: at 0.1 µM
[3] = molecular target: Calcium/calmodulin-dependent protein kinase type II subunit delta (Homo sapiens) (UniProt Q13557); conditions: at 1 µM
[4] = molecular target: T1, Calcium/calmodulin-dependent protein kinase type IV (Homo sapiens) (UniProt Q16566); conditions: at 0.1 µM
T1 sequence (whole entry): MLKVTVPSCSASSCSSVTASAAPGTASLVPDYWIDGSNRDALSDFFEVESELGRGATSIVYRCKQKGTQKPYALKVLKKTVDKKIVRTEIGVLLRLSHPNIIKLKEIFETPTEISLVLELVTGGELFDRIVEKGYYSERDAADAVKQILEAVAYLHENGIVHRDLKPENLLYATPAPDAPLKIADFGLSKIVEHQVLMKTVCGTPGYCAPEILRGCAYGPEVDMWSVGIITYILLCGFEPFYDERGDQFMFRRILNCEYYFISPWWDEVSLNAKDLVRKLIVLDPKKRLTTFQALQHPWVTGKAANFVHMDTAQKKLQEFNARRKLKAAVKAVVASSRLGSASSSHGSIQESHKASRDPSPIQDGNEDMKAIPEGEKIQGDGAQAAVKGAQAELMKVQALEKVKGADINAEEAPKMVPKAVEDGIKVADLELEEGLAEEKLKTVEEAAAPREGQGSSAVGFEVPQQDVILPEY

[5] = molecular target: T1, Calcium/calmodulin-dependent protein kinase type IV (Homo sapiens); conditions: at 1 µM
[6] = molecular target: T2, Serine/threonine-protein kinase Chk1 (Homo sapiens) (UniProt O14757); conditions: at 0.1 µM
T2 sequence (whole entry): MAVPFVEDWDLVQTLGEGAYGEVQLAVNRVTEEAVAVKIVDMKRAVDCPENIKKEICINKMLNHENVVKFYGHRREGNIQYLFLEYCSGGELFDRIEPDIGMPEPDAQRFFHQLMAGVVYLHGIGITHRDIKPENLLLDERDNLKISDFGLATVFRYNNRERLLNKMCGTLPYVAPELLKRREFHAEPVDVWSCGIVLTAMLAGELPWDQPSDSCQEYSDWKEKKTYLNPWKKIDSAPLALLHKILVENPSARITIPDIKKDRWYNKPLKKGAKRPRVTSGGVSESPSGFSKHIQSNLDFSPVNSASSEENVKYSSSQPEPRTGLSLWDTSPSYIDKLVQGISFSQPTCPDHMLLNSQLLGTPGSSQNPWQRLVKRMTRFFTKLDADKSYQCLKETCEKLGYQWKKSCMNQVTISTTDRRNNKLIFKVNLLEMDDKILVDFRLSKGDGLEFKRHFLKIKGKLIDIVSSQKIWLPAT

[7] = molecular target: T2, Serine/threonine-protein kinase Chk1 (Homo sapiens); conditions: at 1 µM
[8] = molecular target: Serine/threonine-protein kinase Chk2 (Homo sapiens) (UniProt O96017); conditions: at 0.1 µM
Chain of Serine/threonine-protein kinase Chk2 (Homo sapiens) (O96017 whole entry): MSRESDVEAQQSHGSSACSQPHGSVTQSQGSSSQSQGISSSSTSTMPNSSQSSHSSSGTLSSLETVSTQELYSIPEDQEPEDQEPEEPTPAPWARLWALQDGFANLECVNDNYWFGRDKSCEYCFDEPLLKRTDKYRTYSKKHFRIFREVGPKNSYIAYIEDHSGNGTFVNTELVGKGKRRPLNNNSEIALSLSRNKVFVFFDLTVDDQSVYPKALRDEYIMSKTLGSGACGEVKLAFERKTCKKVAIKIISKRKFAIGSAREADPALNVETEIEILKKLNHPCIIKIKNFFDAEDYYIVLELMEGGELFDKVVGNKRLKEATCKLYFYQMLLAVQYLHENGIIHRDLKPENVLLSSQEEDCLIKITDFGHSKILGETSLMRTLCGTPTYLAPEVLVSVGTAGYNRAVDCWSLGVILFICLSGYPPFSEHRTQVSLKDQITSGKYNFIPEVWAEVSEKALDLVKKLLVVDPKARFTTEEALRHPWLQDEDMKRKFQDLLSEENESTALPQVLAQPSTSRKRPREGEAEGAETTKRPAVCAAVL

[9] = molecular target: Serine/threonine-protein kinase Chk2 (Homo sapiens) (UniProt O96017); conditions: at 1 µM
[10] = molecular target: Death-associated protein kinase 1 (Homo sapiens) (UniProt P53355); conditions: at 0.1 µM
Chain of Death-associated protein kinase 1 (Homo sapiens) (P53355 whole entry, looked up): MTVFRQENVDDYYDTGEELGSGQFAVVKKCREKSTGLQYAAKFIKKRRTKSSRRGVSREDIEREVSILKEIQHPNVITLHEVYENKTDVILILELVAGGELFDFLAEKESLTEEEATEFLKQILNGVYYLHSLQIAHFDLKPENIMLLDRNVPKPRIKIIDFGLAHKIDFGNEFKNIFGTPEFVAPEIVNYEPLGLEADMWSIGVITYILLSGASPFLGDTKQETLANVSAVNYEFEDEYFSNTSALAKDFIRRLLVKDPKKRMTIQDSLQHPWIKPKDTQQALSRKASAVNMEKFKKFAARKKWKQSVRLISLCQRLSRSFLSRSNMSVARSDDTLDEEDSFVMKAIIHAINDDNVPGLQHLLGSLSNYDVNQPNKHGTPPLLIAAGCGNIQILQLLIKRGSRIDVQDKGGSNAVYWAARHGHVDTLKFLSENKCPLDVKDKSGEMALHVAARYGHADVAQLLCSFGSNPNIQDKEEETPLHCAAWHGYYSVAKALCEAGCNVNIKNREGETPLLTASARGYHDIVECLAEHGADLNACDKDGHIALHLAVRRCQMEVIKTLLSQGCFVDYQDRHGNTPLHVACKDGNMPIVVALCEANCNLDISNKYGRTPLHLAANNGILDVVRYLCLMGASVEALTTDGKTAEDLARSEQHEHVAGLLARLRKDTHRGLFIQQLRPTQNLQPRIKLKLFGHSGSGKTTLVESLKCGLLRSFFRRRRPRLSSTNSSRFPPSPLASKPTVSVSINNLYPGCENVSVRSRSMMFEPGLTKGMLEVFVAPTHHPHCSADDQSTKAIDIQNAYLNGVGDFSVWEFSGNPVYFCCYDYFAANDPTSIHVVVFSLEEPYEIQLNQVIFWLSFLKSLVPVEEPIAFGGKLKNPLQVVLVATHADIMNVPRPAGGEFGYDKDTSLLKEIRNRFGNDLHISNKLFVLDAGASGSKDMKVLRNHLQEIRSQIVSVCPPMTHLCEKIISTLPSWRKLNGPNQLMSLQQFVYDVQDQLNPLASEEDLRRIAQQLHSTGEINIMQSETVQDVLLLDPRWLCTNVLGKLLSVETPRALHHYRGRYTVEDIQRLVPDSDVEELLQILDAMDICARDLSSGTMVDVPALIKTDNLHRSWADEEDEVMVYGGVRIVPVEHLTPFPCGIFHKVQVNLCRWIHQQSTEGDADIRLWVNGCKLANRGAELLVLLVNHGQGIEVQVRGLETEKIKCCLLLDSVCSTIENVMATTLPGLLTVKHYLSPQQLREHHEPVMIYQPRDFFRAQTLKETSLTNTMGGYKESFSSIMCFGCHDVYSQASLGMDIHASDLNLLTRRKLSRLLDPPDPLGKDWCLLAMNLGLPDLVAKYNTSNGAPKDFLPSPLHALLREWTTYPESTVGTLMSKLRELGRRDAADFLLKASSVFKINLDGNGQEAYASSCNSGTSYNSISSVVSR

[11] = molecular target: Death-associated protein kinase 1 (Homo sapiens) (UniProt P53355); conditions: at 1 µM
[12] = molecular target: T3, Serine/threonine-protein kinase DCLK2 (Homo sapiens) (UniProt Q8N568); conditions: at 1 µM
T3 sequence (whole entry): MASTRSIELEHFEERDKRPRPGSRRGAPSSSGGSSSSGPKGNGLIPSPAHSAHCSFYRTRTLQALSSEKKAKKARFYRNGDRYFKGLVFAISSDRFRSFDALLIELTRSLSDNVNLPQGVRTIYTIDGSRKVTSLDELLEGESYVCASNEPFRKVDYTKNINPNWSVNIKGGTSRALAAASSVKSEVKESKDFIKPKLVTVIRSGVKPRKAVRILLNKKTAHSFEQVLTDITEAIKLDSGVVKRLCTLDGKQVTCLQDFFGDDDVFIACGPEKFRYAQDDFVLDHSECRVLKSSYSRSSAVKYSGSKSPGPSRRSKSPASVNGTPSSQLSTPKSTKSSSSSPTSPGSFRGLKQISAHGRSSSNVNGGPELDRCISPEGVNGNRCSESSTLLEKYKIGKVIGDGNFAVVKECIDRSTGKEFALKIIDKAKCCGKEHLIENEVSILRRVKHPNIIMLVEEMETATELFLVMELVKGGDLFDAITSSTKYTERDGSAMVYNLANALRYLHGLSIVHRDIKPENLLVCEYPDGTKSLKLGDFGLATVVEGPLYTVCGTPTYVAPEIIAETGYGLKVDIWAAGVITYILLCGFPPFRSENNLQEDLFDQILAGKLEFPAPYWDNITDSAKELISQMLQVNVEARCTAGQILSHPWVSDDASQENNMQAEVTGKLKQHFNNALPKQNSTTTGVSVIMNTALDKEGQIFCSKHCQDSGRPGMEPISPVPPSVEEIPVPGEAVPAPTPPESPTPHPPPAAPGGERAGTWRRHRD

[13] = molecular target: MAP kinase-activated protein kinase 2 (Homo sapiens) (UniProt P49137); conditions: at 0.1 µM
Chain of MAP kinase-activated protein kinase 2 (Homo sapiens) (P49137 whole entry, looked up): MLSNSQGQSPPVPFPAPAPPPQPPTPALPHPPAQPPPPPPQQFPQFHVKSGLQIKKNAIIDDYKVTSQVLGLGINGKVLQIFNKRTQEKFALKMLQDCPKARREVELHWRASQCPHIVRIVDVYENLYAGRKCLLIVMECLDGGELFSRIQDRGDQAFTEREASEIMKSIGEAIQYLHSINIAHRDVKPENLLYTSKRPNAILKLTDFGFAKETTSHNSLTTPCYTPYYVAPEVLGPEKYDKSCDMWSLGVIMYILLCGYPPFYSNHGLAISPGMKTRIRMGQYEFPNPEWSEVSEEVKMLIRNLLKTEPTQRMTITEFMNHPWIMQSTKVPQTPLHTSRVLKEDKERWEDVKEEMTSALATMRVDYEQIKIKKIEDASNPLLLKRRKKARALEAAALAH

[14] = molecular target: MAP kinase-activated protein kinase 2 (Homo sapiens) (UniProt P49137); conditions: at 1 µM
[15] = molecular target: MAP kinase-activated protein kinase 3 (Homo sapiens) (UniProt Q16644); conditions: at 0.1 µM
Chain of MAP kinase-activated protein kinase 3 (Homo sapiens) (Q16644 whole entry, looked up): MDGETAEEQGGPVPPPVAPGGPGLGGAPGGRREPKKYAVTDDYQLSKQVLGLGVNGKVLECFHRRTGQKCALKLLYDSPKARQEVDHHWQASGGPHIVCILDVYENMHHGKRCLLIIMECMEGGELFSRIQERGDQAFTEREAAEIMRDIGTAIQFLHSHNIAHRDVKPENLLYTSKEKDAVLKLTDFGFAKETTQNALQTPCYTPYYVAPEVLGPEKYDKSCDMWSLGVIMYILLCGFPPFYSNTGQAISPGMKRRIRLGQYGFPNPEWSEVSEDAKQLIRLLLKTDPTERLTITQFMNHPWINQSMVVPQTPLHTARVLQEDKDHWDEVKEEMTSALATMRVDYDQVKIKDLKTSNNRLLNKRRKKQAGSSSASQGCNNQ

[16] = molecular target: MAP kinase-activated protein kinase 3 (Homo sapiens) (UniProt Q16644); conditions: at 1 µM
[17] = molecular target: Serine/threonine-protein kinase MARK1 (Homo sapiens) (UniProt Q9P0L2); conditions: at 0.1 µM
Chain of Serine/threonine-protein kinase MARK1 (Homo sapiens) (Q9P0L2 whole entry, looked up): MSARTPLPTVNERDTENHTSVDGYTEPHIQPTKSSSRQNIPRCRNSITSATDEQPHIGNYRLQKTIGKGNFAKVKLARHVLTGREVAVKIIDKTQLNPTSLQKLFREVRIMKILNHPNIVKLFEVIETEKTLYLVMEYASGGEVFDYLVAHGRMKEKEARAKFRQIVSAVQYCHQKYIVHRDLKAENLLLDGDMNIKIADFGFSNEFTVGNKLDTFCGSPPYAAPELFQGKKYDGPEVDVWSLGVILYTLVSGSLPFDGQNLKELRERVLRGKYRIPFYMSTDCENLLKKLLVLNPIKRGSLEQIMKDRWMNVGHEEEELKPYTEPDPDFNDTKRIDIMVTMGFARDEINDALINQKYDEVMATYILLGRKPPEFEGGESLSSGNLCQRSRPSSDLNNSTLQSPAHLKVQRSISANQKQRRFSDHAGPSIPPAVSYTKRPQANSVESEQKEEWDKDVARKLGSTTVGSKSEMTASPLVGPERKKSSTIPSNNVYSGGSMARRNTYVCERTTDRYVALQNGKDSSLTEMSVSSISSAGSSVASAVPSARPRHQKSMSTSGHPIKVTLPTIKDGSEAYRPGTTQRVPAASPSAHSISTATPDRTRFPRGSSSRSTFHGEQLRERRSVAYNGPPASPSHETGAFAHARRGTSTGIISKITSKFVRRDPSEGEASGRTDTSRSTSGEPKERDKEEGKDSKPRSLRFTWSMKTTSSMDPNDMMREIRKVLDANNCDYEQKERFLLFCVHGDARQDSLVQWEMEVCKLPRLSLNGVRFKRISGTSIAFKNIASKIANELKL

[18] = molecular target: Serine/threonine-protein kinase MARK1 (Homo sapiens) (UniProt Q9P0L2); conditions: at 1 µM
[19] = molecular target: MAP/microtubule affinity-regulating kinase 3 (Homo sapiens) (UniProt P27448); conditions: at 0.1 µM;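 further: mean percent inhibition of MARK3 kinase activity, measured within the GSK PKIS screening panel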
Chain of MAP/microtubule affinity-regulating kinase 3 (Homo sapiens) (P27448 whole entry, looked up): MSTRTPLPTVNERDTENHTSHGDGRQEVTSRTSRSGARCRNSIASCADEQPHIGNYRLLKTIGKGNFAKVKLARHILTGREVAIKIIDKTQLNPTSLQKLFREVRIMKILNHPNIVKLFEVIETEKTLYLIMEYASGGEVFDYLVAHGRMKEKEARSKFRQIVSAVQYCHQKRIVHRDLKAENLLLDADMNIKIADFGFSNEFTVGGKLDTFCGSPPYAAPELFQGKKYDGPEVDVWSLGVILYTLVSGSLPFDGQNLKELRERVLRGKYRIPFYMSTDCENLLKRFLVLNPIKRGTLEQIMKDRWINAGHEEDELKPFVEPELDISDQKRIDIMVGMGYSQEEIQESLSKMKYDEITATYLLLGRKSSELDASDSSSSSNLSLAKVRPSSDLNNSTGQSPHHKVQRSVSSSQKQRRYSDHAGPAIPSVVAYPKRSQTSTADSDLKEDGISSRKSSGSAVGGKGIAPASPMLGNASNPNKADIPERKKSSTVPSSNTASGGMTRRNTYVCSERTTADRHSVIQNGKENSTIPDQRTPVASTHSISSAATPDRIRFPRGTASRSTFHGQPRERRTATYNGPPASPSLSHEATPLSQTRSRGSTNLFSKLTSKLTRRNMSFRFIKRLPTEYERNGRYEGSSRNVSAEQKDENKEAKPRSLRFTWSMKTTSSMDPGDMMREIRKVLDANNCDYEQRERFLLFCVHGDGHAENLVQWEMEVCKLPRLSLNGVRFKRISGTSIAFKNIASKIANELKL

[20] = molecular target: T3, Serine/threonine-protein kinase DCLK2 (Homo sapiens); conditions: at 0.1 µM

Chain of Calcium/calmodulin-dependent protein kinase type II subunit alpha (Homo sapiens) (Q9UQM7 whole entry): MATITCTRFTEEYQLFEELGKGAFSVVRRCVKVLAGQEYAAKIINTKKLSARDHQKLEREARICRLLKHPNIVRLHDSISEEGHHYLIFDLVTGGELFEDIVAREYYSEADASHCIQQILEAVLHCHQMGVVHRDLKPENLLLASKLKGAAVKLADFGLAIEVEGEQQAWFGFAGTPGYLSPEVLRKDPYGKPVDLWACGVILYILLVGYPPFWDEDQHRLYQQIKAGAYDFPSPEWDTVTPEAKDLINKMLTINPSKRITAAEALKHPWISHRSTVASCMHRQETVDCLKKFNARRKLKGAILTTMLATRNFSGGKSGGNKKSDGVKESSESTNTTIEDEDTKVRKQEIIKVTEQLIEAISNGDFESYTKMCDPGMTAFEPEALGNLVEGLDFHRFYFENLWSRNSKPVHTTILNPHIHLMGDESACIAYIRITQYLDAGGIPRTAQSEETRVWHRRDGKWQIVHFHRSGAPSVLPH

SMILES | inhibition [1] [%] | inhibition [2] [%] | inhibition [3] [%] | inhibition [4] [%] | inhibition [5] [%] | inhibition [6] [%] | inhibition [7] [%] | inhibition [8] [%] | inhibition [9] [%] | inhibition [10] [%] | inhibition [11] [%] | inhibition [12] [%] | inhibition [13] [%] | inhibition [14] [%] | inhibition [15] [%] | inhibition [16] [%] | inhibition [17] [%] | inhibition [18] [%] | inhibition [19] [%] | inhibition [20] [%]
NC(=O)c1cccc(Nc2nccc(Nc3cccc4[nH]ncc34)n2)c1 | -1.01 | -1.68 | 3.58 | 1.19 | 2.27 | 1.94 | 44.1 | -2.95 | 9.48 | 0.17 | 0.2 | 0.29 | -2.49 | -2.06 | -2.55 | -2.42 | -1.84 | 11.7 | 2.03 | –
Fc1cccc(COc2ccc(Nc3ncnc4sc(-c5cccs5)cc34)cc2Cl)c1 | -2.43 | -0.89 | 1.53 | – | -0.72 | -6.44 | -5.05 | -6.31 | -6.27 | -9.21 | -9.5 | 2.62 | -2.05 | -2.63 | -4.76 | -5.22 | 0.88 | 2.73 | 0.02 | -1.25
COc1cc2ncn(-c3cc(OCc4ccccc4Cl)c(C(N)=O)s3)c2cc1OC | -0.06 | 0.36 | 2.88 | 0.78 | 0.41 | -4.54 | -4.25 | -4.95 | -0.53 | -8.75 | – | 4.65 | -2.81 | -3.53 | -5.38 | -2.78 | 2.4 | 9.28 | 1.85 | -1.31
c1cnn2ncc(-c3ccnc(Nc4ccc5c(c4)OCCO5)n3)c2c1 | 15.3 | 7.61 | 35.7 | 0.39 | 1.89 | 0.16 | 6.81 | 2.96 | 9.21 | 3.38 | 3.76 | 1.89 | 2.05 | 2.24 | 3.74 | 3.81 | 4.18 | 24.3 | 5.06 | 1.81
Fc1cccc(COc2ccc(Nc3ncnc4cc(-c5ccc[nH]5)sc34)cc2Cl)c1 | 0.84 | 1.12 | 2.72 | 1.44 | 1.44 | -0.13 | 3.63 | 0.71 | 3.96 | -1.32 | -2.65 | – | -0.38 | -0.64 | 0.31 | -0.26 | 1.53 | 2.14 | -1.42 | -2.61
COc1cc2ncn(-c3cc(O[C@H](C)c4ccccc4Cl)c(C(N)=O)s3)c2cc1OC | 7.42 | 5.14 | 19.1 | -2.07 | -0.73 | 3.51 | -0.5 | -2.58 | -0.51 | -5.15 | -9.77 | 1.35 | -0.8 | -0.71 | -2.77 | -0.41 | 5.95 | 31.9 | 3.47 | 0.64
CS(=O)(=O)CCNCc1ccc(-c2ccc3ncnc(Nc4ccc(OCc5ccccc5)c(Cl)c4)c3c2)o1 | -1.87 | -1.29 | 1.59 | 0.2 | 1.37 | -6.61 | -6.9 | -6.13 | -4.43 | -9.06 | – | 3.26 | -3.32 | -3.36 | -5.03 | -4.68 | 0.39 | 1.89 | 0.63 | -1.35
Cc1ccc(NC(=O)c2ccnc(N3CCCC3)c2)cc1-c1ccc(C(=O)NCC2CC2)cc1 | 5.72 | 4.6 | 7.16 | -0.3 | 2.35 | 3.53 | 7.14 | 3.26 | 4.85 | 2.4 | 5.74 | -0.35 | 0.7 | 1.5 | 19.9 | 30.2 | 5.49 | 8.31 | 6.19 | -1.99
CCc1cccc(NC(=O)Nc2ccc(Oc3ccc4nc(NC(=O)OC)[nH]c4c3)cc2)c1 | 3.77 | 1.51 | 2.63 | 0.16 | -2.32 | – | -6.72 | -4.84 | -2.63 | -5.09 | -5.23 | 1.42 | -0.49 | -1.61 | -2.74 | -3.85 | 1.69 | 0.31 | 1.5 | 6.75
COc1cc2ncn(-c3cc(O[C@@H](C)c4ccccc4Cl)c(C(N)=O)s3)c2cc1OC | -1 | 2.63 | 5.01 | -1.47 | -3.56 | 9.31 | 11.3 | 8.19 | 11.6 | 13.5 | 8.9 | 3.6 | 5.43 | 5 | 9.03 | 10.9 | 4.26 | 9.07 | 4.06 | -1.19
CCn1c(-c2nonc2N)nc2cncc(C(=O)N3CCNCC3)c21 | 4.17 | 4.29 | 6.57 | -0.66 | 1.55 | 6.55 | 13.8 | 2.96 | 5.6 | 8.7 | 8.15 | 1.96 | 2.84 | 5.04 | 6.65 | 10.7 | 2.63 | 3.48 | 5.76 | 0.84
CN1CCC(C(=O)Nc2n[nH]c3nnc(-c4ccccc4)cc23)CC1 | 3.81 | 3.23 | 3.34 | -0.65 | -2.3 | -2.79 | -0.12 | -1.11 | 3.84 | -2.19 | -2.32 | -0.83 | -0.36 | -0.73 | -1.34 | -1.95 | 4.01 | 5.96 | 3.75 | 0.57
Cc1nnc(-c2ccc(C)c(-c3ccc(C(=O)Nc4cccc(C#N)c4)cc3)c2)o1 | 1.16 | 1.1 | 1.51 | -1.55 | -0.84 | 0.73 | 0.92 | 1.03 | 4.05 | 3.42 | 2.66 | – | 1.02 | 0.1 | 5.27 | 16.3 | 1.96 | 4.25 | 2.09 | 0.99
CCn1c(-c2nonc2N)nc2c(C#CC(C)(C)O)nc(OC[C@@H](N)c3ccccc3)cc21 | 0.34 | -0.01 | 1.5 | 2.61 | 3.39 | -5.33 | 7.52 | -5.8 | 1.05 | -8.66 | -7.69 | 1.63 | -3.81 | -3.91 | -6.12 | -7.91 | 0.67 | 19.9 | 3.1 | –
